Data published in the supplement of paper PMC6555819.

tested on: VDR:RXRa (NR concentration 270 nM, RXRa partner concentration 90 nM); test: PBM binding z-score (relative to random genomic background probes); higher = stronger binding; sequences stand for … in GC…GCGATTGACAGCGTAGAATGAAGG
Description: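 Protein-binding microarray (Agilent 4x180K custom design, double-stranded 60-nt probes: 5' GC cap, 34-nt variable region, 24-nt constant primer region; full probe sequence given). Purified or IVT nuclear receptor:RXRα heterodimers (3:1 NR:RXRα, mostly 270:90 nM) or homodimers were incubated for 1 h in PBS with 2% milk and no ligand, then detected with Alexa488 antibodies. Fluorescence from o1-orientation probes (~5 replicates averaged) was converted to z-scores against 500 random hg19 background probes. Variable regions are seed direct-repeat (DR0–DR5) sites, all their single-nucleotide variants and half-site ablations.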

Sequence | PBM binding z-score
GTACCAAGGTGAATAGGTCGTTGTTGAGTAGGCG | 0.825
CCGACTAGGGCAAAGGTTACCATACTCAGTACGA | 1.61
AGAATGAGGGTACCAAAGATCAGGGAAACGCTTG | 0.0257
ATCGTAAGGTCGAGGTGAGTATAGAGAAAGGGAA | 1.99
TGAATGAGGTTAAAGATCAGGGAACGTGGCGTCG | 1.99
GCTGCTCGGTCAGGTTGGTCAGCTAACGGGTACG | -0.457
GGAACGAGGGCAAAGTTAATAGCATCTGTCGACG | 1.17
ACAGACAGGTGATGAAGGTTACTCAGGCTATCAT | 1.64
ATATGTAGGTTACATACGGGTCATTCAGGCTATG | 4.14
AGTATGAGGTTATTAAGATCAGGGAATTGCGGTC | 2.58
GGAACGAGGGCATACGAGTTGATAGCATGGCGAT | 2.73
TAGCCTAGGTCATGGGCCAGTATACCACGCGAAC | 1.97
GCTTGTAGACCAAGGTTAAGAAAGACTAAGCTAA | 0.0143
CTCGAAACGTCGTGCTCAGGTGAGTATACCAAAC | -0.365
AGAATGAGGTTATACGTAAATCAGGGAAGAAAGT | 1.21
CCTAGTTGGACAGGAGGTCACACACCGGATATGA | 3.69
TCATCTAGGTAAATGCTAGGTGAAAGTCCGATCT | 0.555
CCTACTGGGTCATCAGGTCATTGATATCAACGTT | 4.24
TCTATTAGTTGATTAGGGTAACCGAAACAGCGGA | 0.996
GCTAGTTGGTCTGTAAAAGGTCACACACCGGTCG | 3.94

Sequence | PBM binding z-score
TCTTGTAGATCAGTAGGTTAAGAAAGCTGGCCAA | 0.673
GCTAGCAGGCCATTCGGGTCACTCAATGACGGGC | 3.27
ATCGAAAGGTCGTGAGGTGGGTATACAGAAAGGC | 3.58
GCATATAGGTAATACAAGGTGTAAGTCCGATTGT | -0.12
AGAACGAGGGCAATGAGTCGATAGCACGGGTGGC | 2.39
GCTATTAGTTGAAAGGGCACCCGAATGATTCTCG | 0.313
CCTAGTTGGTCAGGAGGTCACACAGCGGATATGA | 3.94
AGTCAAAGTACACTAGGTAACGTAAGATTCAGCT | -0.00797
AGTCAAAATTCAGGACGAGGTAACGTAAAGCACG | -0.107
TAGCCTAGGTCATTCAGGGGCGAGTATAGAAAGC | 4.57
ACAGACAGGTGATGAAGGTAACTCACGCTATCAT | 0.327
GGAACGAGGGCATTCGAGTCGATAGCATGGCGAT | 1.99
CAAACTAGGTCACAGAGGTCAAAGTACGTGCGTA | 7.94
CGTACTAGGTCATTGACAGGACAGTGAATAGTAA | 2.09
ACTATTAGTTGACTTAGGGCAATCGATACGACGC | 0.462
CCTGCTAGGTCAATGGTCAGCTATAGCAGCTCGC | 0.921
TCTTGTAGATCGAAGGTTAAGAAAGCCGAAGCCT | 0.313
TCTTGTAGATCAGCAGGAGGTTAAGAAAGATCGA | 0.561
GGAACGAGGGCAGAGTTGATAGCATCTGTCGACG | 0.0819
ATCGCTAGGTAACCAAGTTCAGTGAATGCCGAAC | 3.74
